Results published in PubChem BioAssay AID1159580 (chemical genetic matrix, 2015).
Where “and” joins values, the source holds several entries; their conditions need not be identical. Equal values may be shown once. The campaign covered roughly 5,500 compounds. About 2,000 (36%) were called active. Not shown: some 18% with an inconclusive outcome. Cut-off read from the data, not from the text of the source: active = normalized growth mostly below about 0.91 (no sharp cut-off); inconclusive = no clear call, values can overlap the other calls; inactive = mostly above about 0.92. This is one part of the list.

Experiment: chemical genetic growth profiling, strain panel (AID 1159580);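 note: tested at 20 µM; growth read once vehicle control cultures reached saturation at 30 °C; 1 = growth at the plate median or of vehicle wells; lower values mean less growth of the strain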
Settings: S. cerevisiae deletion strains, growth OD

Measured: normalized growth

CC(CN(C)C)CN1c2ccccc2CCc2ccccc21 (stereo not given)
inactive: locus YAL013W, strain DEP1, active compounds read low 1 | locus YAL026C, strain drs2, active compounds read low 0.982 | locus YAL030W, strain snc1, active compounds read low 0.977 | locus YAL040C, strain CLN3, active compounds read low 1.03 | locus YBL061C, strain skt5, active compounds read low 0.984 | locus YBR009C, strain hhf1, active compounds read low 0.972 | locus YBR021W, strain FUR4, active compounds read low 1.01 | locus YBR023C, strain chs3, active compounds read low 0.975 | locus YBR171W, strain sec66, active compounds read low 0.963 | locus YBR229C, strain ROT2, active compounds read low 1.01 | locus YBR231C, strain swc5, active compounds read low 0.976 | locus YBR279W, strain paf1, active compounds read low 0.988 | locus YCL011C, strain gbp2, active compounds read low 0.973 | locus YCL016C, strain dcc1, active compounds read low 0.974 | locus YCL029C, strain bik1, active compounds read low 1.02 | locus YCL061C, strain MRC1 (second series), active compounds read low 1.01 | locus YCL061C, strain MRC1, active compounds read low 0.986 | locus YCL069W, strain vba3, active compounds read low 0.969 | locus YCR088W, strain abp1, active compounds read low 0.977 | locus YDL005C, strain med2, active compounds read low 0.973 | locus YDL035C, strain GPR1, active compounds read low 1.01 | locus YDL040C, strain nat1, active compounds read low 0.976 | locus YDL074C, strain BRE1, active compounds read low 1.02 | locus YDL101C, strain DUN1, active compounds read low 1 | locus YDL134C, strain PPH21, active compounds read low 1.01 | locus YDL185W, strain tfp1, active compounds read low 1.02 | locus YDL192W, strain arf1, active compounds read low 1.01 | locus YDR001C, strain nth1, active compounds read low 0.977 | locus YDR069C, strain doa4, active compounds read low 0.921 | locus YDR101C, strain arx1, active compounds read low 1.02 | locus YDR150W, strain NUM1, active compounds read low 1.02 and 1.01 | locus YDR159W, strain sac3, active compounds read low 0.977 | locus YDR162C, strain NBP2, active compounds read low 1.01 | locus YDR195W, strain ref2 0.999 | locus YDR297W, strain sur2, active compounds read low 0.975 | locus YDR318W, strain mcm21, active compounds read low 1.02 | locus YDR334W, strain swr1, active compounds read low 0.946 | locus YDR335W, strain msn5, active compounds read low 0.975 | locus YDR363W, strain ESC2, active compounds read low 0.993 | locus YDR388W, active compounds read low 1.02 | locus YDR392W, strain spt3, active compounds read low 0.96 | locus YDR502C, strain sam2, active compounds read low 1.03 | locus YEL003W, strain gim4, active compounds read low 0.965 | locus YEL037C, strain rad23, active compounds read low 0.954 | locus YEL061C, strain CIN8 (second series), active compounds read low 0.96 | locus YEL061C, strain CIN8, active compounds read low 1.01 | locus YER002W, strain NOP16, active compounds read low 1.01 | locus YER015W, strain faa2, active compounds read low 0.961 | locus YER016W, strain bim1, active compounds read low 0.975 | locus YER110C, active compounds read low 1.02 | locus YER111C, strain swi4, active compounds read low 0.974 | locus YER155C, strain BEM2 (second series), active compounds read low 0.948 | locus YER155C, strain BEM2, active compounds read low 1 | locus YER167W, strain BCK2, active compounds read low 1.01 | locus YFR010W, strain ubp6, active compounds read low 0.954 | locus YGL078C, strain dbp3, active compounds read low 1.01 | locus YGL086W, strain mad1, active compounds read low 1.01 | locus YGL167C, strain pmr1, active compounds read low 0.98 | locus YGL173C, strain kem1, active compounds read low 0.972 | locus YGL227W, strain vid30, active compounds read low 0.978 | locus YGL240W, strain doc1, active compounds read low 0.969 | locus YGL248W, strain PDE1, active compounds read low 0.996 | locus YGL253W, strain hxk2, active compounds read low 0.977 | locus YGR078C, strain PAC10, active compounds read low 1.01 | locus YGR135W, strain pre9, active compounds read low 1.02 | locus YGR229C, strain SMI1, active compounds read low 0.978 | locus YGR252W, strain gcn5, active compounds read low 0.97 | locus YHR027C, strain rpn1, active compounds read low 0.966 | locus YHR030C, strain SLT2, active compounds read low 1.02 and 0.988 | locus YHR079C, strain IRE1 (second series), active compounds read low 1.01 | locus YHR079C, strain IRE1, active compounds read low 0.981 | locus YHR094C, strain hxt1, active compounds read low 1.01 | locus YHR129C, strain ARP1, active compounds read low 1.01 | locus YHR142W, strain chs7, active compounds read low 0.971 | locus YHR200W, strain rpn10, active compounds read low 1.03 | locus YIL066C, strain RNR3, active compounds read low 1 | locus YIL073C, strain SPO22, active compounds read low 1.07 | locus YIL125W, strain kgd1, active compounds read low 1.01 | locus YIR030C, strain dcg1, active compounds read low 1.01 | locus YJL092W, strain hpr5, active compounds read low 0.936 | locus YJL095W, strain BCK1 (second series), active compounds read low 0.984 | locus YJL095W, strain BCK1, active compounds read low 0.984 and 0.986 | locus YJL115W, strain asf1, active compounds read low 0.957 | locus YJL129C, strain trk1, active compounds read low 0.973 | locus YJL134W, strain LCB3, active compounds read low 1 | locus YJL154C, strain vps35, active compounds read low 0.978 | locus YJL164C, strain tpk1, active compounds read low 0.973 | locus YJL166W, strain qcr8, active compounds read low 0.963 | locus YJL168C, strain set2, active compounds read low 1.02 | locus YJL187C, strain SWE1 (second series), active compounds read low 0.988 | locus YJL187C, strain SWE1, active compounds read low 0.965 | locus YJR043C, strain POL32, active compounds read low 1
active: locus YAL021C, strain ccr4, active compounds read low 0.893 | locus YDR137W, strain rgp1, active compounds read low 1.2 [resistant] | locus YHR013C, strain ard1, active compounds read low 0.833
